The results in this text go back to PubChem BioAssay (NCI).

Each structure is given as a SMILES string. About 83,000 compounds went through this panel and 20% of them were active in at least one assay; those are over-represented in the sample as a whole.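 Results are percent growth after 48 hours of single-concentration exposure. 100 means growth as in untreated cells, lower positive values show inhibition; negative values down to -100 show cell death.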 A number with no mark means an inactive call. The source made the active and inactive calls. How the source made its calls: active means growth percent below 10; inactive means the rest.

Common to all, as to assay: NCI-60 one-dose screen, 48 h (100 = growth as untreated, 0 = no growth, -100 = all killed)
Common to all, as to conditions: 10 µM unless noted

Assay [1] concerns RPMI-8226 leukemia.
Assay [2] deals with OVCAR-8 ovarian.
Assay [3] relates to OVCAR-5 ovarian.
Assay [4] deals with OVCAR-4 ovarian.
In assay [5] the test system is IGROV1 ovarian.
Assay [6] relates to OVCAR-3 ovarian.
For assay [7], the system named is HS 578T breast.
The subject of assay [8] is NCI/ADR-RES ovarian.
For assay [9], the system named is SK-OV-3 ovarian.

Take `CN(C[C@H]1Cc2c(cccc2N2CCN(c3ncccn3)CC2)CN1)[C@H]1CCCc2cccnc21`: the growth was 27.1% in [1]; 30% in [2]; 52.8% in assay [3]; 52.9% in [4]; 37.1% in assay [5]; 34% in [6]. Besides, the figures for the growth in [7] and in [8] were 73.1% and 9.46% (active), respectively.

Regarding `COc1ccc(-n2c(=O)sc3c(Cl)nc(C)nc32)c(OC)c1`, the growth was 106% in assay [1]; 56.9% in assay [2]; 92% in assay [3]; 101% in [4]; 28.8% in assay [5]; 68.8% in assay [6]. In addition, the growth in assay [7] is 93.9%; in [8], 101%.

As to `COP(=O)(OC)/C(=N\NS(=O)(=O)c1ccc(C)cc1)c1ccccc1`, the growth was 109% in assay [1]; 106% in assay [2]; 91% in [3]; 91.7% in assay [9]; 103% in [6]; 123% in [7]. Also, the growth in assay [8] is 95.8%.

Regarding `O=C(Nc1ccc2c(c1)OCO2)C(=O)c1c[nH]c2cc(F)ccc12`, the growth in assay [2] was 59%; in [3] it was 77.6%; in [4], 50.7%; in assay [9] it was 59.7%; in assay [5] it was 59.6%; in [6], 50.5%. Besides, the growth in assay [7] was 50.1%; in [8] it was 47.6%.

As for `COc1ccc(-c2ccc(C)n2-c2ccc(-c3nc4ccccc4s3)cc2)cc1`, the growth in assay [1] was 70.4%; in assay [3], 101%; in assay [4], 92.9%; in [9] it was 80.3%; in assay [5] it was 92.8%; in assay [6], 107%. The growth was 97.5% in [7] and 89.9% in assay [8].

With `COc1ccc(C(=O)c2cc(OC)c3c(c2)OCO3)cc1O`, the growth in assay [1] is 24.7%; in assay [2], 17.8%; in assay [4], 37.7%; in assay [5] it was 27.9%; in assay [6], -41.7% (active); in assay [7] it was 12.2%. Also, in assay [8], the growth was 2.68% (active).

Take `CCOC(=O)CN1/C(=N/c2sc3c(c2C(=O)OCC)CCN(C(=O)OCC)C3)SC(=O)/C1=C\C(=O)OC`: the growth in assay [1] is -28.8% (active); in [3], 89.9%; in assay [4], 86.8%; in [9], 111%; in [5] it was 92.1%; in [6] it was 92.1%. For the same molecule, the growth is 82.7% in assay [7] and 87% in assay [8].

Turning to `COc1cc(-c2nc(-c3nc4ccc(Cl)cc4[nH]3)cc3c2[nH]c2ccccc23)cc(OC)c1OC`, the growth in assay [2] is 48.4%; in assay [3] it was 93.3%; in assay [4] it was 59.9%; in assay [9], 103%; in [5] it was 52.6%; in assay [6], 82.8%. Also, the growth in [7] is 77.3%; in [8], 55.6%.

On to `O=C1Nc2ccc(Cl)cc2C12Nc1cc(Cl)ccc1S2` (configuration not stated), for which the growth in assay [1] is 44.3%; in assay [2], 99.2%; in [3], 113%; in assay [9], 108%; in assay [6], 72%; in assay [7], 144%. For the same molecule, the growth in assay [8] is 82.5%.

Take `CC1=NC2=CC=CC3=NC(C(Cl)(Cl)Cl)=NC(=N1)N23`: the growth in [1] was 50.3%; in assay [2], 84.9%; in assay [3], 112%; in [4], 73%; in [9] it was 87.3%; in [6], 34.8%. Besides, the results for the growth in assay [7] and in assay [8] were 62.6% and 81.6%, respectively.

Regarding `CC(O)CN1CCCCC1` (configuration not stated), the growth is 113% in [1]; 105% in assay [2]; 110% in assay [3]; 109% in assay [4]; 106% in assay [5]; 105% in assay [6]. For the same molecule, the growth is 113% in assay [7] and 106% in assay [8].

`COc1cc(C2C3=C(COC3=O)Nc3cc4c(cc32)OCO4)cc2c1OCO2` (configuration not stated): the growth is 21.9% in assay [1]; 14.3% in assay [2]; 51.9% in assay [4]; 12.8% in [9]; 23.6% in assay [5]; -45.3% (active) in assay [6]. Further, the growth in assay [7] was 14.6%; in [8], 9.84% (active).

As to `O=C(Nc1cccc(-n2cc(-c3ccncc3)c(-c3ccc(Cl)c(O)c3)n2)c1)Nc1ccc(Cl)c(Cl)c1`, the growth in assay [1] was 7.89% (active); in [3], 56.4%; in [4] it was 29.4%; in assay [9] it was 18.7%; in assay [5], 28.7%; in assay [6], -4.74% (active). The growth in assay [7] was 36.1%; in assay [8] it was 20.9%.

Consider `Fc1ccccc1-c1nc(-c2nc3cc(Cl)c(Cl)cc3[nH]2)c2ccccn12`, for which the growth was 74.7% in assay [1]; 68.4% in assay [2]; 1.61% (active) in [4]; 83.7% in assay [9]; 21.9% in assay [5]; 70.5% in assay [6]. Moreover, the growth in assay [7] was 44%; in assay [8] it was 76%.

Turning to `Nc1cc2c([nH]c[n+]2CC#CCCl)c(SCC#CCCl)n1`, the growth was -2.17% (active) in assay [1]; 0.0129% (active) in assay [2]; -76.9% (active) in assay [3]; -57% (active) in assay [5]; -21.1% (active) in assay [6]; 47.3% in assay [7]. Moreover, the growth in assay [8] was -24.2% (active).

In the case of `CC(=O)c1cc2c(N)c(C(=O)Nc3cccc4c3OCCO4)sc2nc1C`, the growth in [1] was 99.7%; in assay [3] it was 100%; in assay [4], 110%; in [9] it was 35.8%; in assay [5] it was 101%; in assay [6] it was 105%. Further, the growth in [7] was 96.3%; in assay [8], 96.8%.

For the molecule `COc1ccc(-c2c(N)n[nH]c2-c2cc(OC)c3c(c2)OCCO3)cc1`, the growth in [1] is 74.7%; in assay [2], 83.5%; in assay [4], 101%; in assay [9], 90.2%; in assay [5] it was 85.9%; in assay [6], 76.2%. Moreover, the growth in assay [7] is 86.2%; in assay [8], 63.8%.
